Test results as given in the supplement of paper PMC6555819.

Columns and labels:
Assay in all cases: PBM binding z-score (relative to random genomic background probes); higher = stronger binding; sequences stand for … in GC…GCGATTGACAGCGTAGAATGAAGG
[1] = system: RARb homodimer (NR concentration 270 nM)
Method in brief: (§1)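 Antibodies against each partner of ligand-free nuclear receptor dimers (one per run) detected binding on custom Agilent 4×180K protein-binding microarrays after 1 h incubation. The double-stranded probes had 34-nt variable regions carrying direct-repeat seeds, single-nucleotide variants, half-site ablations and random human genomic background sequences. Binding z-scores, from regression-normalized fluorescence, use the random background probes as reference.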

[2] = system: RARg:RXRa (NR concentration 270 nM, RXRa partner concentration 90 nM)
Method in brief: as §1

[3] = system: RARg homodimer (NR concentration 270 nM)
Method in brief: as §1

[4] = system: RXRa DBDmut IVT, anti-RXR (DBD mutation: RXRa K156A/R161A, NR concentration 90 nM)
Method in brief: as §1

[5] = system: RXRa homodimer (NR concentration 180 nM)
Method in brief: as §1

[6] = system: THRa:RXRa (NR concentration 90 nM, RXRa partner concentration 90 nM)
Method in brief: as §1

[7] = system: THRa homodimer (NR concentration 90 nM)
Method in brief: as §1

[8] = system: VDR:RXRa (NR concentration 270 nM, RXRa partner concentration 90 nM)
Method in brief: as §1

[9] = system: VDR homodimer (NR concentration 270 nM)
Method in brief: as §1

Sequence	PBM binding z-score [1]	PBM binding z-score [2]	PBM binding z-score [3]	PBM binding z-score [4]	PBM binding z-score [5]	PBM binding z-score [6]	PBM binding z-score [7]	PBM binding z-score [8]	PBM binding z-score [9]
GATACAGGGTCAAGGCCAGCGTACGCGTATTGAT	3.63	5.27	4.55	2.14	5.61	3.53	1.43	3.89	1.31
ATCGAAAGGTCGAACGTGAGTATACCCACCCGAA	2.3	3.98	3.79	1.83	4.08	1.89	-0.12		0.989
TAGCCTAGGTCATGCAGGCCAGTATAGTGTCGGC	2.76	4	4.12	0.936	2.96	3	0.919	3.25	0.989
AGAACGATGGCACGCTGAGTTGATAGCAGAGTAG	-0.907	-0.162	-0.0451	-0.483	-0.397	-0.632	-1.01	-0.574	-0.128
GCTAGTTGGTCAGTAAAAAGTCACACACCGGTCG	1.33	0.522	0.701	0.212	0.223	0.00328	-0.343	0.0507	0.168
CCTACTGGGCCAAAGGTCATTTATTCCAATGCTC	4.42	5.3	4.03	1.55	6.1	3.27	0.735		3.04
CTCGAAAGGTCGTGCTCAGGTGAGTATTCCAAAC	3.11	5.04	3.61	2.25	4.55	4.04	1.31	3.26	0.806
TCTATTAGTTGACTAGGGCAACCGAAACAGCGGA	0.778	0.736	0.586	1.31	0.703	0.514	0.147		0.286
GCTGCTAGGTCAGGTTGATCAGCTAACGGGTACG	2.24	2.65	3.71	0.558	1.14	1.73	0.499	0.431	0.442
CCTAGCAGGCCAGGGGCACTCAAGCATTTCGCTT	-0.0718	-0.38	-0.0557	-1.12	-0.341	-0.336	-1.01	-0.66	-0.769
CCTACTGGGCCAAAAAGGTCATTGTTGCCGATAA	4.29	4.28	3.91	0.617	4.21	2.92	0.342		2.3
TCTTCTAGATCAGCAGGTTAAGAAAGCTGGCCAA	-0.301	0.12	0.0708	0.571	0.331	0.17	-0.696	0.175	-0.431
ATGTGTAGGTTAGCTGGGGTCATTCAGACTAGGC	3.72	4.37	3.19	2.08	5.51	5.15	3.53	6.24	5.92
CGAACTAGGTCGGAACAGGACAGTGAAGGATGAT	0.127	0.399	0.643	-0.112	0.169	1.89	-0.442	-0.292	-0.102
AATACAGGGTCATCGTAGGCCAGAGGACGCACAG	3.8	5.78	5.21	3.64	7.03	4.56	1.75	5.19	3.53
CCTTACGGGTCACTGTCAGGTTATAGCATTTGGA	3.14	5.51	4.38	1.75	4.49	3.83	0.905	3.87	1.41
AGCATGAGGTTATACGTAGATCAGGGAAGAAAGT	0.998	1.64	1.3	1.63	1.8	2.11	0.665	1.44	0.812
ACTATTAGCTGAGACGAGGGCAACCGATAGGTTG	1.27	0.452	0.667	0.345	0.587	0.992	0.251	0.232	0.999

Sequence	PBM binding z-score [1]	PBM binding z-score [2]	PBM binding z-score [3]	PBM binding z-score [4]	PBM binding z-score [5]	PBM binding z-score [6]	PBM binding z-score [7]	PBM binding z-score [8]	PBM binding z-score [9]
ACAGACAGGTGATCAAGGTAACTCAGGCTATCAT	0.159	0.183	0.508	-0.511	0.28	1.72	0.997	0.483	-0.138
CCTTACGGGTCACTCCAGGTTACAGCATCGGAGT	3.31	4.27	4.33	1.46	4.26	5.28	0.933	3.95	1.56
CCTTACGGGGCACTGACAGGTTATAGCATTTGGA	0.4	0.997	0.998	0.12	0.44	0.141	-0.73	-0.341	-0.309
CGTCCAAGGTCAGCCGGTCAGTGAAAGCGACGTG	4.5	5.54	6.43	2.56	3.93	3.58	1.93	3.32	0.973
ACTGACAGGTGAGTGAAGGTAACTCAGCTGGACG	0.153	0.285	0.606	-0.285	0.3	1.74	-0.42	-0.322	-0.23
CCGACTCGGGCAAAGGTTACCATACTCAGTACGA	2.04	3.36	1.68	0.702	3.21	1.6	-0.126	1.33	-0.375
AGAACGACGGCACGCTGAGTTGATAGCAGAGTAG	-0.983	-0.171	-0.213	-0.569	-0.1	-0.601	-1.14	-0.301	-0.198
CGTCCAAGGTCAAAGGTCAGAGAAGAGATGACGG	5.36	8.94	8.33	3.99	10.6	4.84	2.39	6.75	3.54
CCTATTAGTTAACCATAAGGGCAACCGAAGCTCG	1.66	0.813	1.14	0.665	0.518	1.9	1.31	0.653	0.663
TCTAGTTGGTCACGGAGGTCACACACGACGGGTA	4.44	4.66	4.79	0.886	4.58	3.61	2.53	5.62	3.25
GATACAGGGTCAGCTAGAGGCCAGAGTGTGGAAA	3.67	6.74	4.74	1.34	4.41	3.15	0.703	3.39	0.787
GGAACGAGGGCAAGTTAATAGCAGAGTTTGATGG	1.35	1.46	2.01	2.29	0.717	1.2	-0.0334	0.803	1.6
CCGACTGGGGCATAAGGATACCATAAGCCAGCCC	-0.129	-0.00817	0.301	-0.682	0.0556	0.92	0.5	-0.657	-0.401
ACTAGTTGGTGAGCTGAGGTCACACACAATTCGG	3.86	3.85	3.11	0.874	4.01	4.44	5.07	3.55	3.31
ATATGTAGGTTATAGGGTCATTCAGTTTGCGCAT	3.76	4.28	3.26	2.26	4.98	3.83	3.31	5.98	4.34
TGTCAAAGTTCGAAGGTAACGTAAGTATCCACAC	1.02	2.38	1.83	1.74	2.23	1.44	0.0268	1.78	0.722
CTCCAAAGGTCGTGCTCAGGTGAGTATACCAAAC	2.74	5.41	4	2.23	5.01	4.15	1.09		0.905
CCTACAGGGCCACGAAAGGTCATTGATTCAGTGA	5.01	5.13	5.03	0.833	5.27	4.25	0.829		2.2
